Measured values from the supplement of paper PMC9262897, “Low-cost anti-mycobacterial drug discovery using engineered E. coli” (Nature Communications, 2022).
Structures can show the parent of a compound that is named as a salt. ± gives the standard deviation of the averaged measurements.

These compounds were tested on E. coli TESEC Mtb Asd (assay: growth (OD600 after 10 h); higher = more growth (less inhibition)). Details: arabinose induction (level): High; compound 0.1 mM; raw OD600 reference: median of DMSO wells 0.331, cell-free background 0.041.
Procedure: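 TESEC E. coli strains in which the native enzyme is deleted and replaced by arabinose-inducible Mtb Asd, DapB, CysH or TrpD, each grown in its selective medium. Strains were screened against the Prestwick library at 0.1 mM and 1% DMSO in 384-well format at low and high arabinose induction. Growth is read as OD600 after 10 h in triplicate.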

Point of comparison: `CC(C)(C)NC(=O)[C@@H]1C[C@@H]2CCCC[C@@H]2CN1C[C@@H](O)[C@H](Cc1ccccc1)NC(=O)[C@H](CC(N)=O)NC(=O)c1ccc2ccccc2n1` [Saquinavir mesylate], growth 0.0544 ± 0.0037. Against it:
- CCC(NC(C)C)C(O)c1ccc(O)c(O)c1 (configuration not stated) [Isoetharine mesylate salt] — higher, 0.309 ± 0.11
- C[C@H]1O[C@@H](O[C@H]2[C@@H](O)C[C@H](O[C@H]3[C@@H](O)C[C@H](O[C@H]4CC[C@@]5(C)[C@H](CC[C@@H]6[C@@H]5C[C@@H](O)[C@]5(C)[C@@H](C7=CC(=O)OC7)CC[C@]65O)C4)O[C@@H]3C)O[C@@H]2C)C[C@H](O)[C@@H]1O [Digoxin] — higher, 0.28 ± 0.057
- CC(C)(O/N=C(\C(=O)N[C@@H]1C(=O)N2C(C(=O)[O-])=C(C[n+]3ccccc3)CS[C@H]12)c1csc(N)n1)C(=O)O [Ceftazidime pentahydrate] — higher, 0.113 ± 0.0029
- Cc1cccc(C)c1NC(=O)C(C)N (configuration not stated) [Tocainide hydrochloride] — higher, 0.209 ± 0.016
- CCCCNc1cc(C(=O)O)cc(S(N)(=O)=O)c1Oc1ccccc1 [Bumetanide] — higher, 0.226 ± 0.01
- CCCSc1ccc2[nH]c(NC(=O)OC)nc2c1 [Albendazole] — higher, 0.41 ± 0.017
- O=c1[nH]cc(F)c(=O)[nH]1 [5-fluorouracil] — higher, 0.193 ± 0.013
- CCN(CC)CCOC(=O)C(c1ccccc1)c1ccccc1 [Adiphenine hydrochloride] — higher, 0.197 ± 0.033
- CCCCc1cc2ccccc2c(OCCN(C)C)n1 [Dimethisoquin hydrochloride] — higher, 0.154 ± 0.0042
- Nc1ccc(S(=O)(=O)Nc2nccs2)cc1 [Sulfathiazole] — higher, 0.377 ± 0.045
- Nc1c2c(nc3ccccc13)CCCC2 [Tacrine hydrochloride] — higher, 0.242 ± 0.052
- O=C(O)c1cc(/N=N/c2ccc(S(=O)(=O)Nc3ccccn3)cc2)ccc1O [Sulfasalazine] — higher, 0.314 ± 0.065
- Oc1c(Cl)cc(Cl)c(Cl)c1Cc1c(O)c(Cl)cc(Cl)c1Cl [Hexachlorophene] — within error, 0.0582 ± 0.0021
- CN1CCN(C2=Nc3cc(Cl)ccc3Nc3ccccc32)CC1 [Clozapine] — higher, 0.143 ± 0.018
- COc1ccc(C2CNC(=O)C2)cc1OC1CCCC1 (configuration not stated) [Rolipram] — higher, 0.373 ± 0.044
- C[C@H](Cc1cc2c(c(C(N)=O)c1)N(CCCO)CC2)NCCOc1ccccc1OCC(F)(F)F [Silodosin] — higher, 0.302 ± 0.092
- COCCCOc1ccnc(C[S+]([O-])c2nc3ccccc3[nH]2)c1C (configuration not stated) [Rabeprazole Sodium salt] — higher, 0.423 ± 0.028
- O=C(O)c1cccnc1Nc1cccc(C(F)(F)F)c1 [Niflumic acid] — higher, 0.15 ± 0.022
- C[C@]12CC[C@@H]3c4ccc(O)cc4C[C@@H](CCCCCCCCC[S+]([O-])CCCC(F)(F)C(F)(F)F)[C@H]3[C@@H]1CC[C@@H]2O (some centres not stated) [Fulvestrant] — higher, 0.379 ± 0.022
- CC(C)(C)NCC(O)COc1cccc2c1CC(O)C(O)C2 (configuration not stated) [Nadolol] — higher, 0.336 ± 0.067
- CCc1cccc(CC)c1NC(=O)CN(CC(=O)O)CC(=O)O [Etifenin] — higher, 0.29 ± 0.033
- CCC(=O)[C@@]1(C)[C@H](C)C[C@H]2[C@@H]3CCC4=CC(=O)C=C[C@]4(C)[C@H]3[C@@H](O)C[C@@]21C [Rimexolone] — higher, 0.203 ± 0.03
- Cc1cn([C@H]2C[C@H](N=[N+]=[N-])[C@@H](CO)O2)c(=O)[nH]c1=O [Zidovudine, AZT] — higher, 0.1 ± 0.0079
- O=C(CCCCCCC(=O)Nc1ccccc1)NO [Vorinostat] — higher, 0.195 ± 0.028
- CN/C(=N\CCSCc1nc[nH]c1C)NC#N [Cimetidine] — higher, 0.376 ± 0.1
- O=C(N[C@H](CO)[C@H](O)c1ccc([N+](=O)[O-])cc1)C(Cl)Cl [Chloramphenicol] — within error, 0.0519 ± 0.00067

Same assay, conditions: arabinose induction (level): Low; compound 0.1 mM; raw OD600 reference: median of DMSO wells 0.417, cell-free background 0.041

Point of comparison: `NC1CCN(c2nc3c(cc2F)c(=O)c(C(=O)O)cn3-c2ccc(F)cc2F)C1` (configuration not stated) [Tosufloxacin hydrochloride], growth 0.0575 ± 0.0039. Against it:
- N=c1nc(N2CCCCC2)cc(N)n1O [Minoxidil] — higher, 0.384 ± 0.054
- CC(=O)NC[C@H]1CN(c2ccc(N3CCOCC3)c(F)c2)C(=O)O1 [Linezolid] — higher, 0.0786 ± 0.0075
- CC(O)(P(=O)(O)O)P(=O)(O)O [Etidronic acid, disodium salt] — higher, 0.426 ± 0.068
- COc1ccc2cc([C@@H](C)C(=O)O)ccc2c1 [(R) -Naproxen sodium salt] — higher, 0.341 ± 0.077
- O=C(NCCNCC(O)COc1ccc(O)cc1)N1CCOCC1 (configuration not stated) [Xamoterol hemifumarate] — higher, 0.463 ± 0.043
- Cc1cc2cc3c(C)cc(=O)oc3c(C)c2o1 [Trioxsalen] — higher, 0.423 ± 0.0095
- CCCCC(=O)O[C@H]1CC[C@H]2[C@@H]3CCc4cc(O)ccc4[C@H]3CC[C@]12C [Estradiol Valerate] — higher, 0.396 ± 0.048
- CCCc1ncc(C[n+]2ccccc2C)c(N)n1 [Amprolium hydrochloride] — higher, 0.386 ± 0.0088
- COC1=C(OC)C(=O)C(CCCCCCCCCCO)=C(C)C1=O [Idebenone] — lower, 0.0501 ± 0.0007
- CC(N/C(=N\C#N)Nc1ccncc1)C(C)(C)C (configuration not stated) [Pinacidil] — higher, 0.412 ± 0.03
- C[C@H]1C[C@H]2[C@@H]3CCC4=CC(=O)C=C[C@]4(C)[C@@]3(F)[C@@H](O)C[C@]2(C)[C@@]1(O)C(=O)CO [Betamethasone] — higher, 0.36 ± 0.054
- Fc1ccc(C(c2ccc(F)cc2)N2CCN(C/C=C/c3ccccc3)CC2)cc1 [Flunarizine dihydrochloride] — within error, 0.056 ± 0.0016
- CCC(NC(C)C)C(O)c1ccc(O)c(O)c1 (configuration not stated) [Isoetharine mesylate salt] — higher, 0.37 ± 0.062
- C[C@H]1O[C@@H](O[C@H]2[C@@H](O)C[C@H](O[C@H]3[C@@H](O)C[C@H](O[C@H]4CC[C@@]5(C)[C@H](CC[C@@H]6[C@@H]5C[C@@H](O)[C@]5(C)[C@@H](C7=CC(=O)OC7)CC[C@]65O)C4)O[C@@H]3C)O[C@@H]2C)C[C@H](O)[C@@H]1O [Digoxin] — higher, 0.413 ± 0.046
- CC(C)(O/N=C(\C(=O)N[C@@H]1C(=O)N2C(C(=O)[O-])=C(C[n+]3ccccc3)CS[C@H]12)c1csc(N)n1)C(=O)O [Ceftazidime pentahydrate] — within error, 0.0679 ± 0.011
- Cc1cccc(C)c1NC(=O)C(C)N (configuration not stated) [Tocainide hydrochloride] — higher, 0.433 ± 0.031
- CCCCNc1cc(C(=O)O)cc(S(N)(=O)=O)c1Oc1ccccc1 [Bumetanide] — higher, 0.449 ± 0.062
- CCCSc1ccc2[nH]c(NC(=O)OC)nc2c1 [Albendazole] — higher, 0.409 ± 0.033
- O=c1[nH]cc(F)c(=O)[nH]1 [5-fluorouracil] — higher, 0.238 ± 0.015
- CCN(CC)CCOC(=O)C(c1ccccc1)c1ccccc1 [Adiphenine hydrochloride] — higher, 0.382 ± 0.069
- CCCCc1cc2ccccc2c(OCCN(C)C)n1 [Dimethisoquin hydrochloride] — higher, 0.171 ± 0.015
- Nc1ccc(S(=O)(=O)Nc2nccs2)cc1 [Sulfathiazole] — higher, 0.384 ± 0.032
- Nc1c2c(nc3ccccc13)CCCC2 [Tacrine hydrochloride] — higher, 0.316 ± 0.076
- O=C(O)c1cc(/N=N/c2ccc(S(=O)(=O)Nc3ccccn3)cc2)ccc1O [Sulfasalazine] — higher, 0.363 ± 0.054
- Oc1c(Cl)cc(Cl)c(Cl)c1Cc1c(O)c(Cl)cc(Cl)c1Cl [Hexachlorophene] — within error, 0.0553 ± 0.004
- CC(C)(C)NC(=O)[C@@H]1C[C@@H]2CCCC[C@@H]2CN1C[C@@H](O)[C@H](Cc1ccccc1)NC(=O)[C@H](CC(N)=O)NC(=O)c1ccc2ccccc2n1 [Saquinavir mesylate] — lower, 0.0524 ± 0.001
- CN1CCN(C2=Nc3cc(Cl)ccc3Nc3ccccc32)CC1 [Clozapine] — higher, 0.293 ± 0.0055
- COc1ccc(C2CNC(=O)C2)cc1OC1CCCC1 (configuration not stated) [Rolipram] — higher, 0.425 ± 0.047
- C[C@H](Cc1cc2c(c(C(N)=O)c1)N(CCCO)CC2)NCCOc1ccccc1OCC(F)(F)F [Silodosin] — higher, 0.474 ± 0.012
- COCCCOc1ccnc(C[S+]([O-])c2nc3ccccc3[nH]2)c1C (configuration not stated) [Rabeprazole Sodium salt] — higher, 0.371 ± 0.01
- O=C(O)c1cccnc1Nc1cccc(C(F)(F)F)c1 [Niflumic acid] — higher, 0.16 ± 0.018
- C[C@]12CC[C@@H]3c4ccc(O)cc4C[C@@H](CCCCCCCCC[S+]([O-])CCCC(F)(F)C(F)(F)F)[C@H]3[C@@H]1CC[C@@H]2O (some centres not stated) [Fulvestrant] — higher, 0.415 ± 0.041
- CC(C)(C)NCC(O)COc1cccc2c1CC(O)C(O)C2 (configuration not stated) [Nadolol] — higher, 0.442 ± 0.0083
- CCc1cccc(CC)c1NC(=O)CN(CC(=O)O)CC(=O)O [Etifenin] — higher, 0.375 ± 0.09
- CCC(=O)[C@@]1(C)[C@H](C)C[C@H]2[C@@H]3CCC4=CC(=O)C=C[C@]4(C)[C@H]3[C@@H](O)C[C@@]21C [Rimexolone] — higher, 0.41 ± 0.047
- Cc1cn([C@H]2C[C@H](N=[N+]=[N-])[C@@H](CO)O2)c(=O)[nH]c1=O [Zidovudine, AZT] — higher, 0.0819 ± 0.012
- O=C(CCCCCCC(=O)Nc1ccccc1)NO [Vorinostat] — higher, 0.335 ± 0.061
- CN/C(=N\CCSCc1nc[nH]c1C)NC#N [Cimetidine] — higher, 0.376 ± 0.045
- O=C(N[C@H](CO)[C@H](O)c1ccc([N+](=O)[O-])cc1)C(Cl)Cl [Chloramphenicol] — within error, 0.0522 ± 0.0019
